Results: PubChem BioAssay
The source made the active and inactive calls.

system: Wnt5a (protein binding on small-molecule microarray); experiment: Wnt5a binders on small-molecule microarray, primary screen, biophysical, 635/667 nm fluorescence (AID 1142); conditions: 635 nm fluorescence, higher = more signal;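 note: fluorescence read at 667 nm with signal to noise per printed feature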

| SMILES | composite z-score |
| --- | --- |
| O=C(CS)NCCCCCCNC(=O)[C@@H]1C[C@@H]2C(=O)NCC(=O)N2[C@@H]1c1cccc(OCCO)c1 | 0.136 |
| CC[C@@H]1C=C(C(=O)O)[C@H](c2ccc(Br)cc2)N1S(=O)(=O)c1ccc(C)cc1 | -0.13 |
| CCOC(=O)C[C@H]1[C@H](OC(=O)c2ccccc2-c2ccccc2)[C@@H](NC(=O)CC(C)C)c2cc(OCCCO)ccc2N1C(=O)Cc1ccc(OC)cc1 | -0.0051 |
| CCCC[C@@H]1C[C@H]1[C@@H](NC(=O)c1cccs1)c1ccc(-c2ccccc2)cc1 | -0.0739 |
| COc1ccc(-c2cc3c(c(-c4ccc(Oc5ccccc5)cc4)n2)[Si](C(C)C)(C(C)C)OC3)cn1 | -0.394 |
| CC(C)C(=C=CC[C@@H](O)c1ccc(OCCO)cc1)C[C@@H](O)COCc1ccccc1 | 0.13 |

system: not listed separately; experiment: cell viability in Huh7 cells, primary screen, cytotoxicity control for HCV replication inhibitor project, CellTiter-Glo luminescence, basal, 48 h (AID 1143); conditions: Huh7 HCV replicon, higher = more signal, called active from +8 up or from −8 down;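 note: Huh7 hepatoma cells carrying a hepatitis C replication reporter with no stimulus; test concentration not given here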

| SMILES | z-score |
| --- | --- |
| CCC(CC)C(O)C1C=CC2C(=O)NC(=O)C2N1Nc1ccc(Cl)cc1Cl (stereo unspecified) | -0.776 (inactive) |
| C=C(CCCC)/C(=C/C[C@@H](OC(=O)c1ccncc1)c1ccc(OCCO)cc1)c1cc(C(=O)OC)ccc1OC | -1.43 (inactive) |
| CO[C@H]1O[C@H](CO)[C@@H](OC(=O)Nc2cccc(F)c2)[C@H](OC(=O)Nc2ccccc2)[C@@H]1OC(=O)Nc1ccccc1 | -5.79 (inactive) |
| C=C(COC)C(=O)CC[C@@H](OC(C)=O)c1ccc(CO)o1 | 0.622 (inactive) |
| COC(=O)[C@H](Cc1ccccc1)N1CC2=C[C@@H](C3CC3)n3c(=O)n(C)c(=O)n3[C@H]2[C@@H]1[C@@H](O)Cc1ccccc1 | -1.18 (inactive) |
| C=C[C@H](CO[Si](CC)(CC)CC)N(Cc1ccc(OC(C)=O)c(OC)c1)S(=O)(=O)c1ccc(Br)cc1 | -4.96 (inactive) |
| C=CCOC(=O)[C@H]1[C@@H]2C(=O)O[C@@H](c3ccccc3)[C@@H](c3ccccc3)N2[C@@H](c2ccc(OCCOC(=O)[C@H]3C[C@H]4C(=O)N[C@@H](CCCCNC(C)=O)C(=O)N4[C@H]3c3ccc(O)cc3)cc2)[C@]12C(=O)Nc1ccc(I)cc12 | -1.48 (inactive) |
| CC(C)C(O)C1C=CC2C(=O)NC(=O)C2N1Nc1ccc(Cl)cc1Cl (stereo unspecified) | -0.158 (inactive) |
| COc1ccc([Si](C)(C)[C@H]2[C@H](CCO)O[C@@]3(C(=O)N(Cc4ccc(N(C=O)c5ccccc5)cc4)c4ccccc43)[C@@H]2C)cc1 | -5.81 (inactive) |
| CC(C)C(O)C1C=CC2C(=O)N(c3ccccc3)C(=O)C2N1Nc1ccc([N+](=O)[O-])cc1 (stereo unspecified) | -0.208 (inactive) |
| CC(C)C[C@@H]1NC(=O)[C@H](C(C)C)NC(=O)[C@@]23C(=O)N[C@@H](Cc4ccccc4)C2[C@H](C)[C@@]2(C)O[C@H]2C3/C=C/CC/C=C/CNC1=O (stereo partly specified) | -3.05 (inactive) |
| CC1(C)[C@@H]2CC(C(O)C3C=CC4C(=O)N(c5ccccc5)C(=O)C4N3Nc3ccc([N+](=O)[O-])cc3)=C[C@H]1C2 (stereo partly specified) | -1.2 (inactive) |
| COc1ccccc1CN1C(=O)c2ccccc2[C@@]2(Cc3ccccc3N(CC(C)C)C2=O)[C@@H]1c1ccc(CO)cc1 | 0.332 (inactive) |
| CC1CC/C=C\[C@H]2OC34C=CCN(C(C)(C)C)C(=O)[C@H]3N(C(C)CO)C(=O)[C@@H]4C2C(=O)O1 (stereo partly specified) | 0.4 (inactive) |
| O=C(NCCO)C1=C[C@H](Oc2ccccc2I)[C@@H](O)[C@H](N(Cc2ccco2)C(=O)Cc2ccccc2)C1 | 0.0266 (inactive) |
| CN(C)CCCC[C@@H]1NC(=O)[C@H]2C[C@@H](C(=O)NCCCCCCN)[C@@H](c3ccc(O)cc3)N2C1=O | 0.181 (inactive) |
| COC(=O)C(CC#Cc1ccc2c(c1)[C@]1(C(=O)N2)[C@H](c2ccc(OCCO)cc2)N2[C@H](c3ccccc3)[C@H](c3ccccc3)OC(=O)[C@H]2[C@@H]1C(=O)N1CCc2cc(OC)c(OC)cc2C1)C(=O)OC | -0.6 (inactive) |
| [N-]=[N+]=Nc1ccccc1[C@H]1OC(c2ccc(OCCCO)cc2)=N[C@@]1(CCS(=O)(=O)c1ccccc1)C(N)=O | -1.26 (inactive) |

| SMILES | z-score |
| --- | --- |
| COC(=O)[C@@]1(Cc2ccc(F)cc2)[C@H]2c3cc(C(=O)N(C)C)n(Cc4ccccc4)c3C[C@H]2CN1C(=O)c1ccccc1 | -2.67 (inactive) |
| COc1cc(COC(C)=O)ccc1OC(C)=O | -1.68 (inactive) |
| CN1C(=O)C2C=CC(C(O)C#Cc3ccccc3)N(N3CCCCC3)C2C1=O (stereo unspecified) | 0.913 (inactive) |
| NC(=O)NCC#Cc1ccc2c(c1)[C@]1(C(=O)N2)[C@H](C(N)=O)[C@H]2C(=O)O[C@H](c3ccccc3)[C@H](c3ccccc3)N2[C@@H]1c1ccc(O)cc1 | -0.0803 (inactive) |
| CO[C@H]1O[C@H](CO)[C@@H](OC(=O)Nc2ccc(Oc3ccccc3)cc2)[C@H](OC(=O)Nc2ccc3c(c2)OCO3)[C@H]1OC(=O)Nc1ccc2c(c1)OCO2 | -1.48 (inactive) |
| CC(C)NC(=O)[C@@H]1c2ccccc2C(=O)N(C2Cc3ccccc3C2)[C@H]1c1ccc(CO)cc1 | -1.09 (inactive) |
| CCCc1cc2c(n1Cc1cc(F)cc(F)c1)C(C)C1CN(C(=O)c3ccccc3)C(C)(C(=O)OC)C21 (stereo unspecified) | -2.5 (inactive) |
| [N-]=[N+]=Nc1ccccc1[C@@H]1OC(c2ccc(OCCCO)cc2)=N[C@]1(CCS(=O)(=O)c1ccccc1)C(N)=O | -1.12 (inactive) |
| O=C1c2ccccc2[C@](Cc2ccccc2I)(C(=O)NCCN2CCOCC2)[C@H](c2ccc(CO)cc2)N1Cc1ccccc1Cl | -2.57 (inactive) |
| O=C(N1CCCCC1)[C@]1(Cc2ccccc2)N=C(c2ccc(OCCCO)cc2)O[C@@H]1c1ccccc1 | -6.07 (inactive) |
| CC(=O)NCCCC[C@@H]1NC(=O)[C@H]2C[C@@H](C(=O)NCCCCCCNC(=O)CS)[C@@H](c3ccc(O)cc3)N2C1=O | -0.133 (inactive) |
| O=C(CS)NCCCCCCNC(=O)[C@@H]1C[C@@H]2C(=O)NCC(=O)N2[C@@H]1c1cccc(OCCO)c1 | 0.429 (inactive) |
| CC[C@@H]1C=C(C(=O)O)[C@H](c2ccc(Br)cc2)N1S(=O)(=O)c1ccc(C)cc1 | -0.141 (inactive) |
| CCOC(=O)C[C@H]1[C@H](OC(=O)c2ccccc2-c2ccccc2)[C@@H](NC(=O)CC(C)C)c2cc(OCCCO)ccc2N1C(=O)Cc1ccc(OC)cc1 | -0.386 (inactive) |
| CCCC[C@@H]1C[C@H]1[C@@H](NC(=O)c1cccs1)c1ccc(-c2ccccc2)cc1 | -2.14 (inactive) |
| COc1ccc(-c2cc3c(c(-c4ccc(Oc5ccccc5)cc4)n2)[Si](C(C)C)(C(C)C)OC3)cn1 | -1.11 (inactive) |
| CC(C)C(=C=CC[C@@H](O)c1ccc(OCCO)cc1)C[C@@H](O)COCc1ccccc1 | -2.24 (inactive) |
